HCV inhibitor: blocks hepatitis C virus; Huh7.5.1 HCVcc-Cre infection, luciferase reporter, 44 h; Potency, µM (highest dose often 41.8 µM), without a hit: top-dose activity change, negative = inhibition, usual class: inhibitors; actives 3.4% (n = 340,000); active means well fitted inhibition curve with a large enough effect; inconclusive means small, poorly fitted or top-dose-only effect, or another doubt; inactive means no such curve, though single readings can be large or run the other way; further: potency means the concentration at half of the fitted maximal effect
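Reporter virus HCVcc-Cre (~0.5 moi) infects cells exposed to compound; seeding density 1,000 cells/well with 4 h settling beforehand. Luminescence, 15 sec read, taken 44 h post-infection following a 15 min RT substrate incubation.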
VACV Venus inh: inhibitors of vaccinia virus (Venus reporter). Vaccinia virus Venus reporter expression, fluorescence. Potency, µM (titrated, usually from 36.5 µM), without a hit: top-dose activity change, negative = inhibition, actives largely listed as inhibitors. actives 0.46% (n = 330,000); calls by dose curve; tested in A549 cells; further: potency means the concentration at half of the fitted maximal effect; nearly all actives have a fitted effect of over 30% in size
MARV entry inh: inhibitors of Marburg virus binding or cell entry | Marburg virus pseudotyped entry inhibition, cell reporter | Potency, µM (top dose mostly 37.8 µM), inactives show at the highest dose activity change, negative = inhibition, hits mostly inhibitors | actives 1.8% (n = 300,000); calls by dose curve; tested in HEK293 cells; further: potency means the concentration at half of the fitted maximal effect
VACV mCherry inh: inhibitors of vaccinia virus infection (mCherry reporter signal); Potency, µM (doses to about 36.5 µM), inactives show top-dose activity change, negative = inhibition, usual class: inhibitors; AID 720579; Vaccinia virus mCherry reporter infection, fluorescence; actives 0.63% (n = 310,000); calls by dose curve; tested in A549 cells; further: potency means the concentration at half of the fitted maximal effect; nearly all actives have a fitted effect of over 35% in size
Lassa entry inh: blocks Lassa virus binding to or entry into cells; actives 1.2% (n = 300,000); Lassa virus pseudotype entry inhibition, cell reporter; AID 540256; Potency, µM (titrated, usually from 37.9 µM), inactives show at the top dose activity change, negative = inhibition, actives largely listed as inhibitors; calls by dose curve; tested in HEK293 cells; further: potency means the concentration at half of the fitted maximal effect; nearly all actives have a fitted effect of over 50% in size
HCMV inh: human cytomegalovirus inhibition; HFF cells, HCMV-luciferase reporter, 72 h; stronger effect = lower value; activity change, negative = inhibition, % at 57.5 µM; actives 4.5% (n = 410,000); AID 1259415; in the data active means activity change below about -60%; inconclusive means no clear call, values can overlap the other calls; inactive means above about -39%
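Two-dose cell screen: HFF monolayers treated with compounds and infected with luciferase-expressing HCMV at 1 PFU/cell, 72 h at 37C, then lysed for luciferase measurement.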
An asterisk follows results filed as active; i = inactive; ? = inconclusive; . = no result given; [ ] = another dose, or the depositor's remark. In the library only some 7.8% were active in any assay of this set; here they are far more common. On the % scale 0 is the no-effect control and ±100 the full control effect.

SMILES	HCV inhibitor	VACV Venus inh	MARV entry inh	VACV mCherry inh	Lassa entry inh	HCMV inh
CCOC(=O)[C@]12Cc3cc(OC)ccc3[C@H]1N(CCC(=O)OC)C(=O)c1cc(OC)ccc12	.	-15%	.	-5%	.	-107*
CCOc1ccccc1C(=O)NCC(c1ccc(N(C)C)cc1)N1CCc2ccccc21 (stereo not drawn)	.	-21%	.	-10%	2%[46.1 µM]	-29
CNc1ccc(C(=O)CC(O)CCC(C)C2OC(=O)CC(O)CC(=O)CC(O)CC(O)CC(O)CC(O)CC3(O)CC(O)C(C(=O)OC)C(CC(O[C@@H]4O[C@H](C)[C@@H](O)[C@H](N)[C@@H]4O)/C=C/C=C/C=C/C=C/C=C/C=C/C=C/C2C)O3)cc1 (stereo partly drawn)	.	-12%	.	-17%	.	.
CCc1ccc2oc(-c3ccc(C)c(NC(=O)COc4ccc(Cl)cc4)c3)nc2c1	.	-5%	.	17%	.	.
Cc1ccc(/C=N/NC(=O)CSc2nnc(-c3ccccc3)n2-c2ccc(Cl)cc2)o1	?	-10%	-2%	-4%	-9%	-84*
CC(=O)Nc1ccc(/C(C)=N/NC(=O)C2CC2c2ccccc2)cc1 (stereo not drawn)	-20%	-2%	3%	-4%	0.018µM*	-11
Cc1ccc(C)c(N(C)C(=O)Cc2c(C(=O)O)[nH]c3ccc(Cl)cc23)c1	.	-9%	7%[46.1 µM]	-7%	-2%[46.1 µM]	8
O=S(=O)(c1ccc2c(c1)OCCO2)N1CCN(c2nc3ccccc3s2)CC1	-13%	-26%	22%	-15%	-24%	?
Cc1ccc(-c2nnn(CC(=O)N(CC(=O)NC3CCCCC3)c3ccc(F)c(Cl)c3)n2)o1	?	-28%	?	-10%[1.46 µM]	13µM*	-12
Cc1ccc2c(=O)cc(C(=O)Nc3sc4c(c3C(N)=O)CCCC4)oc2c1	.	-6%	3%[46.1 µM]	-22%	11%[46.1 µM]	6
COc1ccccc1CNC(=O)CCCn1c(=O)c2ccccc2n(CC(=O)Nc2c(C)cc(C)cc2C)c1=O	.	0%	-8%[46.1 µM]	-10%	-7%[46.1 µM]	3
CCOC(=O)c1c(-c2cccs2)csc1NC(=O)CN(CC)CC	11µM*	.	?	.	?	-25
Cc1cc(NO)c(C(C)C)cc1N=O	?	-22%	-27%	?	15%	-65*
CCN(C(=O)c1cccs1)c1nc(-c2ccc(OC)cc2)cs1	?	-5%	?	?	9%[46.1 µM]	0
Cc1ccccc1C(=O)c1cccn1CC(=O)NCCN1CCN(c2cccc(C)c2C)CC1	11µM*	.	?	.	?	25
COc1ccc(N2C(=O)[C@@H]3C[C@H]2CN3Cc2cccn2-c2nccs2)cc1Cl	.	-16%	.	-5%	.	.
O=C(Nc1ccc2nc3n(c(=O)c2c1)CCCC3)c1cncc(Br)c1	?	-14%	.	i	.	-63*
Cc1cc(N2CCN(c3ccc([N+](=O)[O-])c4cccnc34)CC2)c2ccccc2n1	-17%	-11%	4%	-20%	?	.
Oc1c(Cl)cc(Cl)cc1/C=N/Nc1ncc(Br)cn1	2.2µM*	?	?	1.6µM*	?	-94*
O=S(=O)(NCCc1ccc(F)cc1)c1ccccc1Br	.	.	.	.	-10%[46.1 µM]	.
O=c1[nH]c2cc3c(cc2cc1C(c1nnnn1Cc1ccccc1)N1CCCc2ccccc21)OCO3 (stereo not drawn)	16%	.	?	.	-13%	-85*
CCn1c2ccccc2c2cc(NC(=O)N3CCOCC3)ccc21	?	-12%	5%	.	4%	79
COCCN1CCCC(CNCc2cn(C)nc2-c2ccc(Oc3ccccc3)cc2)C1 (stereo not drawn)	14µM*	.	.	.	.	?
CCOCCCNc1nc(C(F)(F)F)nc2c1nnn2Cc1ccccc1Cl	11µM*	.	.	.	.	?
CCCCCc1c(-c2ccc(Br)cc2)ncn1CCc1ccccc1OC	.	-23%	.	-4%	.	-104*
SMILES	HCV inhibitor	VACV Venus inh	MARV entry inh	VACV mCherry inh	Lassa entry inh	HCMV inh
CC(=NNC(=S)N1CCCCC1)c1ccccn1	.	10µM*	.	4.5µM*	.	-98*
C/C(=N\NC(=O)c1ccc(N/N=C(\C)c2ccncc2)cc1)c1ccncc1	?	-13%	1µM*	-16%	-3%[46.1 µM]	-39
COc1ccc(N2C(N)=NC(N)=NC23CCCC3)cc1	12%	?	?	.	10%	-39
COc1ccc(C(O)c2nc3ccccc3s2)cc1 (stereo not drawn)	.	.	0%	.	.	.
COc1ccc(C2=C(C)C(=O)N(Cc3ccc(C(=O)Nc4ccc(F)cc4C)cc3)S2(=O)=O)cc1	.	-16%	.	-12%	?	-63*
Cc1c(C(=O)N(C)c2cccc(C(F)(F)F)c2)sc2nc3n(c(=O)c12)CCCCC3	.	-6%[7.34 µM]	.	-4%[7.34 µM]	4%[46.1 µM]	-76*
CN1CCN(C(=O)c2ccc(-c3cccs3)s2)CC1	-4%	-14%	?	i	-7%[46.1 µM]	-17
COc1cc2c(cc1NC(=O)CSCC(=O)O)oc1ccccc12	-15%	-6%	-12%	-23%	-23%	-1
COC(=O)c1ccc(C(NC(=O)OCc2ccccc2)/C(F)=C/[C@@H](C)C(=O)NCc2ccc(OC)c(OC)c2)cc1 (stereo partly drawn)	2%	?	?	-23%	15µM*	-11
CC1CCCC=CC2CC(OC(=O)CN(C)C)CC2C(O)C=CC(=O)O1 (stereo not drawn)	0.56µM*	?	?	?	1.4µM*	-98*
CC(=O)N1c2ccc(S(=O)(=O)N3CCCC(C(=O)Nc4ccc(C)cc4)C3)cc2CC1C (stereo not drawn)	.	.	.	.	.	-33
CCc1ccc(N2NC(=O)/C(=C/C=C/c3ccco3)C2=O)cc1	7%	1%	-18%	-15%	-25%	6
COc1cc(-c2ccccc2)nc(N)n1	3%	.	?	.	12µM*	71
CCOC(=O)CCN1C(=O)[C@@H]2[C@H]3[C@H](O)[C@H](O)CC(=NO[C@@H]4O[C@H](COC(C)=O)[C@@H](OC(C)=O)[C@H](OC(C)=O)[C@@H]4OC(C)=O)[C@H]3CC[C@H]2C1=O	.	.	-6%[14.2 µM]	.	.	.
COCc1nnc(NC(=O)c2ccc(S(=O)(=O)N3CCCC3)cc2)o1	22%	-3%	26%	-15%	15%	-61*
COc1ccc2c(c1)CCc1c(C(=O)NCc3ccc(Cl)cc3)noc1-2	5%	-4%	0%[46.1 µM]	-9%	-22%	19
CC1(C)N=C(N)N=C(N)N1CCCCc1ccccc1	?	1µM*	?	0.71µM*	?	-98*
Cc1ccc(N(CC(=O)NCCc2ccccc2)C(=O)c2csnn2)cc1	-12%	-3%	-8%[46.1 µM]	-4%	-13%[46.1 µM]	-88*
O=C1CCC[C@@H]2CC(Nc3ccccc3)C[C@@H]3CCN1[C@H]23 (stereo partly drawn)	.	-7%	.	-12%	.	.
CCc1cc(OCCN(C)C)ccc1Cl	24%	-7%	-6%[46.1 µM]	-2%	.	21
CC(=O)c1ccc(S(=O)(=O)N2CCN(C(=O)c3ccc(-n4nc(C)c(Cl)c4C)cc3)CC2)cc1	6.3µM*	.	.	.	.	-90*
